The campaign covered roughly 94,000 compounds. About 6,200 (6.6%) were called active. Roughly 31% stayed inconclusive and do not appear here. The call rests on the fitted dose curve; in most records, active means well fitted inhibition curve with a large enough effect; inconclusive means small, poorly fitted or top-dose-only effect; inactive means flat fitted curve, though single readings scatter. What follows is part of a selection rich in actives, with near analogues and random picks from the rest. Where a call stands in place of a potency, no number is given.
Potency means the concentration at half of the fitted maximal effect.

A short description of this test: Cytotoxic Profiling in HEK 293 Cell Line of Diverse Libraries Using Quantitative High-Throughput Screening. Further: nearly all actives have a fitted effect of over 60% in size. The note with it: HEK 293 viability, ATP luminescence (CellTiter-Glo), 48-72 h; series mostly up to 115 µM. Summed up:
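Read-out: CellTiter-Glo ATP luminescence. Cells: HEK 293, 250 cells/well. Exposure: 48 or 72 hr, 37 degree Celsius.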
(In general: ATP-based viability assays read luminescence as a measure of living cells.)
With `Cn1cccc1C(=O)N1CC[C@@H]2NC(=O)[C@H]3C[C@H](NC(=O)C4CC4)CN3C(=O)[C@H]21`, the Potency result is “inactive”.

On to `O=C(N[C@@H]1CN(Cc2cccnc2)C[C@H]1CO)c1cccnc1`, for which the Potency entry was “inactive”.

With `Cn1cnc(S(=O)(=O)N[C@@H]2CCOC[C@H]2Oc2ccc(C(N)=O)cc2)c1`, the Potency result was “inactive”.

For the compound `O=C(NC1CCCCC1)N1CCCCCC1c1nc(-c2cccnc2)no1` (stereo unspecified), the Potency result is “inactive”.

On to `CCNC(=O)N1CCC(n2c(C)cnc2C2CCC2)CC1`, for which the Potency entry is “inactive”.

For `COc1ccccc1-n1c(=O)c(C(=O)N2CCN(Cc3ccccc3)CC2)nc2cccnc21`, the Potency result is “inactive”.

As for `COc1ccc(C(=O)N[C@@H]2CCC[C@@H]2C(=O)NCc2ccc3c(c2)OCO3)cc1`, the Potency entry was “inactive”.

With `O=C(c1ccc(F)cc1)N1CCC2(CC1)CCN(Cc1cccs1)c1ccccc1O2`, the Potency was 44.7 µM (active).

For `Cc1nnc2n1C(C)CN(C(=O)CCCc1nc(-c3ccncc3)no1)C2` (stereo unspecified), the Potency result was “inactive”.

For the compound `Cc1noc(C)c1S(=O)(=O)N[C@@H]1C[C@H](Cn2cc(C3CC3)nn2)[C@@H](O)[C@H]1O`, the Potency result was “inactive”.

As to `Cn1ncc2c(C(=O)N3CCN(c4ncccn4)CC3)cc(-c3ccc(C(F)(F)F)cc3)nc21`, the Potency was 50.1 µM (active).

In the case of `CCN1C(=O)CCN(Cc2cnn(CC)c2C)CC12CCOCC2`, the Potency entry is “inactive”.

On to `O=C(NC[C@H]1O[C@@H](CO)[C@@H](O)[C@H]1N1CCN(c2ccccc2)CC1)c1ccccc1Cl`, for which the Potency result was “inactive”.

Consider `COCCNC(=O)c1ccc(CC2CCNCC2)cc1`, for which the Potency result is “inactive”.

As to `O=C(c1ccccc1)N1Cc2ccccc2CC2(CCCN2CC2CCNC2)C1` (stereo unspecified), the Potency is 79.4 µM (active).

For `Cc1noc(C)c1[S+](=O)([O-])N(C)Cc1cccn1C`, the Potency entry was “inactive”.

For the compound `CNC(=O)[C@@H]1CN(C(=O)c2ccc(F)c(Cl)c2)C[C@H]1CO`, the Potency entry is “inactive”.

Regarding `O=C(Cc1cccnc1)N1CCCC(c2nc(CCOCC3CCCC3)no2)C1` (stereo unspecified), the Potency result was “inactive”.

Regarding `O=C1c2cnc(-c3ccc(O)c(F)c3)nc2OCCN1Cc1ccccc1`, the Potency entry was “inactive”.

For the compound `O=C(NCC1CCN(c2cc(-c3ccc(Cl)cc3)[nH]n2)CC1)c1ccc(=O)[nH]c1`, the Potency result is “inactive”.

Consider `COc1ccc(F)cc1-c1ncc2c(n1)OCCN(CC1CC1)C2=O`, for which the Potency result was “inactive”.

For the compound `COc1cccc(N2C(=O)NC(=NC3CCCC3)C23CCN(C(=O)c2ccc(C)cc2)C3)c1` (stereo unspecified), the Potency entry was “inactive”.

For `COc1ccc(CCC(=O)N2CCCC(c3nc(-c4cccnc4)no3)CCNC(=O)CC2)cc1` (stereo unspecified), the Potency entry was “inactive”.

In the case of `CCOCCOC1CCN(C(=O)Nc2cccc(F)c2)CC1`, the Potency entry was “inactive”.

`COc1ccc(C(=O)Nc2cccc(-c3nnc4n3CCCC4)c2)cc1`: the Potency result was “inactive”.

With `COc1ccc(CCC(=O)NCC(=O)N2CCCCCCNC(=O)CC2c2ccccc2)cc1` (stereo unspecified), the Potency entry is “inactive”.

Consider `Cc1ccc(CNC(=O)N2CCC3(CC2)CC(N(C2CC2)S(C)(=O)=O)CCO3)cc1` (stereo unspecified), for which the Potency result was “inactive”.

With `COc1ccc(Cn2c(CN(C)S(C)(=O)=O)n[nH]c2=O)cc1`, the Potency result was “inactive”.

Regarding `COCCOCc1nc(C2CCCCN2C(=O)Nc2ccc(F)cc2F)no1` (stereo unspecified), the Potency result was “inactive”.

Take `O=C(c1ccccc1)N1CCC2(CC(c3cccnc3)=NO2)C1` (stereo unspecified): the Potency entry is “inactive”.

As to `O=C(NC1CCN(Cc2ccc(F)c(F)c2)CC1)c1ccc2nccn2c1`, the Potency was 44.7 µM (active).

On to `CC(=O)N1CC(CO)C2(CCN(C(=O)c3ccccc3Cl)CC2)C1` (stereo unspecified), for which the Potency result is “inactive”.

For `O=C(Cc1cccc(F)c1)N1CCCC(Cc2nncn2-c2ccccc2)C1` (stereo unspecified), the Potency entry is “inactive”.

In the case of `COc1ccccc1C(=O)N1CCCN(c2nnc3ccccn23)CC1`, the Potency entry is “inactive”.

Consider `CC(C)C1=NOC2(CCN(C(=O)c3ccccc3F)C2)C1` (stereo unspecified), for which the Potency result was “inactive”.

On to `O=C(NC1CCCCC1)N1CCCCC1c1noc(COCC2CC2)n1` (stereo unspecified), for which the Potency entry was “inactive”.

For `CN1C(=O)CS(=O)(=O)C12CCN(C(=O)C1(c3ccccc3)CC1)CC2`, the Potency result is “inactive”.

Take `CN(C)C[C@@H]1CN(Cc2ccccn2)C[C@H]1NC(=O)c1cc(Cl)ccc1F`: the Potency is 44.7 µM (active).

With `C[C@H]1[C@@H]2[C@H]3OC(=O)[C@@H](C)[C@@H]3CC[C@@]2(C)CC[C@@H]1NC(=O)Cc1ccccc1`, the Potency is 100 µM (active).

Consider `O=C(c1ccccc1)N1CCOc2ccc(CN3CCc4ccccc4C3)cc2C1`, for which the Potency was 44.7 µM (active).

With `Cc1ncsc1C(=O)N1CCC2(CC1)OC(=O)N(Cc1ncccn1)C2(C)c1ccccc1` (stereo unspecified), the Potency entry is “inactive”.

As for `O=[S+]1([O-])NC2(CCN(Cc3ccccc3)CC2)COc2ccccc21`, the Potency result was “inactive”.

Regarding `Cc1cc(C(=O)N2CCC(N3C(=O)C(OCC4CC4)C34CCOCC4)CC2)nn1C` (stereo unspecified), the Potency result was “inactive”.

Consider `O=C(NCCCc1ccccc1)C1CCc2nnc(-c3cccc(C(F)(F)F)c3)n21` (stereo unspecified), for which the Potency entry is “inactive”.

In the case of `O=C(O)c1cccc(-c2ccccn2)c1`, the Potency entry is “inactive”.

On to `CC(=O)N[C@@H]1[C@@H](NC(=O)Cc2cccs2)[C@H]2CCO[C@H]21`, for which the Potency result was “inactive”.

Turning to `Cn1nc(C2CCCN2C(=O)NC2CCCCC2)n(Cc2ccccc2)c1=O` (stereo unspecified), the Potency result is “inactive”.

For the compound `CCOC(=O)c1ccc(NC(=O)CCn2ccn3nc4c(c3c2=O)CCCC4)cc1`, the Potency entry was “inactive”.

As to `COc1ccc2[nH]c(C(=O)N[C@@H]3CN(S(C)(=O)=O)C[C@H]3CN(C)C)cc2c1`, the Potency result was “inactive”.

On to `CN(C)CCNC(=O)C(C)(C)Oc1nn(Cc2cccc(Cl)c2)c2ccccc12`, for which the Potency is 31.6 µM (active).

As to `C=CCN1C[C@@H]2CN(C(=O)CCc3cccc(OC)c3)C[C@]2(C(=O)O)C1`, the Potency result was “inactive”.

For the compound `O=C(NCc1ccc(F)cc1)c1ccc2nnc(Cc3ccco3)n2c1`, the Potency result is “inactive”.

On to `O=C(c1cccnc1)N1CCC(Nc2cccnc2)C1` (stereo unspecified), for which the Potency result was “inactive”.

Consider `CC(=O)N[C@@H]1CN(Cc2cn[nH]c2-c2ccc(F)cc2)C[C@H]1CO`, for which the Potency result is “inactive”.

Take `COC(=O)[C@@H]1Cc2c([nH]c3ccccc23)[C@H]2C[C@H](NCCNC(C)=O)C[C@@H](c3ccc(C)cc3)N21`: the Potency is 25.1 µM (active).

For `COc1ccccc1-c1cc(C(=O)NCc2cnn(C)c2)c2c(c1)N(C)CCO2`, the Potency result was “inactive”.

Regarding `COc1ccc(-c2cc(N3CCC(NC(=O)c4ccc(N(C)C)cc4)C3)n[nH]2)cc1` (stereo unspecified), the Potency is 70.8 µM (active).

Take `CSc1ccc(CNC(=O)c2noc(-c3ccc(C)cc3)n2)cc1`: the Potency entry was “inactive”.

As for `COC1CCC(C(=O)N2CCC3(CC2)OC(=O)N(Cc2ccccc2)C3(C)c2ccccc2)CC1` (stereo unspecified), the Potency entry was “inactive”.

In the case of `CCOc1ccc(NC(=O)N2CCC3(CC2)SCC(=O)N3Cc2ccco2)cc1`, the Potency result was “inactive”.

As to `CCCNC(=O)C(NC(=O)c1cccc(C)c1)C1CCN(C(=O)CCc2ccccc2)CC1` (stereo unspecified), the Potency entry is “inactive”.

As to `COc1ccc(CN2C=C(C(=O)OCc3nc(C)no3)C(C)=NS2(=O)=O)cc1`, the Potency entry is “inactive”.

`O=C(Cc1ccc(F)cc1)NC1CCN(c2cc(-c3ccc(Cl)cc3)[nH]n2)CC1`: the Potency entry was “inactive”.

In the case of `COc1cccc(-c2cccc(C(=O)N3CCCC3C(=O)NCC3CC3)c2)c1` (stereo unspecified), the Potency entry is “inactive”.

For the compound `CC(C)(C)c1ccnc(N[C@H]2CO[C@H]3[C@@H]2OC[C@@H]3NC(=O)CC2(CC(=O)O)CCCC2)n1`, the Potency entry was “inactive”.

For `CNC(=O)[C@@H]1C[C@@H](O)CN1C1CCN(C(=O)C2(c3ccccc3)CC2)CC1`, the Potency entry was “inactive”.

In the case of `c1ccc2c(CN3CCC[C@H]3c3nc(-c4ccnc(N5CCOCC5)c4)no3)c[nH]c2c1`, the Potency was 89.1 µM (active).

For the compound `O=C(NCCCc1ccccc1)c1n[nH]c2c1CN(C(=O)C1CC1)CC2`, the Potency was 11.2 µM (active).

Regarding `O=C1CCN(S(=O)(=O)c2cccc(F)c2)CCCC(C(=O)NCc2ccccc2)CCN1` (stereo unspecified), the Potency result was “inactive”.

In the case of `COc1cc2c(cc1OC)C(CNC(=O)c1ccc(Cl)cc1)N(C(=O)Nc1ccccc1)CC2` (stereo unspecified), the Potency entry is “inactive”.

On to `CNC(=O)c1cc(C2CC2)nc2onc(C3CCCN3C(=O)c3ccccc3)c12` (stereo unspecified), for which the Potency entry was “inactive”.

As to `COCCOc1ncccc1-c1noc([C@@H]2CCCN2CC(C)(C)C)n1`, the Potency is 63.1 µM (active).

Take `O=C(N[C@H]1[C@H](O)[C@H](O)C[C@@H]1c1ccncc1)c1ccccn1`: the Potency entry is “inactive”.

On to `O=C1[C@@H]2C[C@@H](CN2Cc2ccc3ccccc3n2)Oc2ccccc2N1Cc1ccccc1`, for which the Potency was 44.7 µM (active).

As to `O=C(c1ccc2c(c1)OCO2)N1CCC2(C1)C(=O)Nc1ccccc12` (stereo unspecified), the Potency result is “inactive”.

As to `COc1ccccc1N1CCN([C@@H]2[C@H](O)[C@H](CO)O[C@@H]2CNC(=O)c2ccc(F)c(Cl)c2)CC1`, the Potency entry was “inactive”.

Regarding `COCCc1noc(CC2CCOC3(CCN(C(=O)Nc4ccc5c(c4)OCCO5)CC3)C2)n1` (stereo unspecified), the Potency entry is “inactive”.

With `COc1ccc(-c2ccc3c(n2)CN(CCOc2ccccc2)C(=O)CO3)cc1F`, the Potency is 79.4 µM (active).

`CN(C)CC(=O)N1CC[C@H]2COC(=O)N2c2ccccc2C1`: the Potency entry was “inactive”.

With `COc1ccc(C(=O)N2CCCC(Cc3nc(C4CCOCC4)no3)C2)cc1` (stereo unspecified), the Potency result is “inactive”.

Turning to `CCOC(=O)c1cn(C2CN(S(=O)(=O)c3cccc(F)c3)C2)nn1`, the Potency result was “inactive”.

For `COc1ccc([C@@H](NC(=O)Cc2c(F)cccc2Cl)C2CC(O)C2)cn1` (stereo partly specified), the Potency result was “inactive”.

As for `Cc1nn2c(c1-c1ccccc1-c1ccccc1)N(CC1CC1)CCC2`, the Potency was 2.82 µM (active).

As for `COc1ccccc1CC(=O)NCc1nnc2c(-c3nc(C(C)C)no3)cccn12`, the Potency result is “inactive”.

`Cc1cc(C(=O)N2CCCC(Cc3noc(-c4cccnc4)n3)C2)nn1C` (stereo unspecified): the Potency result was “inactive”.

Consider `Cn1cc(CN2CC[C@H](c3nnc(-c4cccnc4)o3)C2)c2ccccc21`, for which the Potency entry is “inactive”.

As to `c1cc(CN2CCOC[C@H]2c2ncc(-c3ccncc3)[nH]2)ccn1`, the Potency entry is “inactive”.

Take `O=C1CN(Cc2ccc(-c3ccccc3)cc2)CCN1c1cc(Cl)ncn1`: the Potency is 31.6 µM (active).

Take `O=C(c1ccc(F)cc1)N1CCC(N2CC3CC(C2)[C@H]2CCCC(=O)N2C3)CC1` (stereo partly specified): the Potency entry was “inactive”.

On to `NC(=O)[C@H](CCC(=O)O)NC(=O)[C@@]1(O)C[C@@H](O)[C@H](O)[C@@H](NS(=O)(=O)c2cccc(C(F)(F)F)c2)C1`, for which the Potency result was “inactive”.

Turning to `COc1ccc(F)cc1-c1ccc(CN2CCC(N[S+](=O)([O-])c3ccccc3)C2)cc1` (stereo unspecified), the Potency is 44.7 µM (active).

Regarding `CC(=O)Nc1cccc(OCC2CN(Cc3cccc(C(F)(F)F)c3)C(=O)c3c(ccnc3-c3ccc(OCC(=O)O)cc3)O2)c1` (stereo unspecified), the Potency entry is “inactive”.

As for `O=C(CN1CCCC1=O)NC1CCCc2nc(-c3ccccc3)ncc21` (stereo unspecified), the Potency result was “inactive”.

On to `COc1ccc(CN2CCC3(CC(C(C)C)=NO3)C2)cc1` (stereo unspecified), for which the Potency result was “inactive”.

In the case of `CCOc1ccc(CC(=O)N2CCC(Cc3nc(-c4cnccn4)no3)CC2)cc1`, the Potency entry is “inactive”.

`CN(CCO)CC1(O)CCCN(Cc2ccccc2F)C1=O` (stereo unspecified): the Potency entry was “inactive”.

These data come from PubChem BioAssay AID1345083 (National Center for Advancing Translational Sciences (NCATS), 2018).
